Assay outcomes from PubChem BioAssay.
Rows were chosen to be rich in hits. Some 3.2% of all compounds tested hit in one or more screens of this group.
DSG3 Ab inh: inhibitors of pemphigus antibody binding to DSG3, primary screen, biochemical, bead-based, flow cytometry, scFv-GFP; Desmoglein-3 (Homo sapiens), P32926; DSG3-coupled beads, scFv-anti-DSG3-GFP binding; active compounds read low; binding (percent of control), % at 10 µM; actives 0.48% (n = 310,000); AID 588358, 2011;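 active = binding more than 3 SD below its plate's average and above zero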;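 note: hits lower antibody fragment binding to DSG3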
MsrA inhibitor: bovine MsrA enzyme inhibitors, primary screen, biochemical, absorbance, HTS; Methionine sulfoxide reductase A (Bos taurus); purified bovine MsrA, absorbance read-out; inhibition, % at 15.5 µM; actives 0.75% (n = 360,000); in the data active = inhibition above about 4.5%;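 note: 0% = vehicle wells with enzyme and 100% = reference inhibitor wells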
MsrA act: bovine MsrA enzyme activators, primary screen, biochemical, absorbance, HTS. Methionine sulfoxide reductase A (Bos taurus). purified bovine MsrA, absorbance read-out. activation, % at 10.6 µM. actives 0.3% (n = 360,000). AID 602163, 2012; in the data active = activation above about 7.5%;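 note: 0% = vehicle and 100% = reference activator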
NadD inh: inhibitors of S. aureus NadD, primary screen, biochemical, colorimetric, uHTS | purified NadD enzyme, colorimetric absorbance read-out | inhibition, % at 20 µM | actives 0.78% (n = 360,000) | Nicotinate-nucleotide adenylyltransferase NadD (Staphylococcus aureus N315) | AID 602399, 2012; in the data active = inhibition above about 26%
rCAG binder: binders of r(CAG) RNA repeats, primary screen, biochemical, fluorescence; r(CAG) RNA repeat, TO-PRO-1 dye displacement fluorescence; inhibition, % at 3 µM; actives 1.3% (n = 370,000); AID 651821, 2012;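 active = inhibition above the plate cutoff, the mean of all test compounds on that plate plus 3 SD, cut at about 35% in these data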;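 note: 0% = DMSO alone and 100% = 100 µM mitoxantrone as full dye displacement; higher means more dye released from RNA so lower well fluorescence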
DAGLB inh: DAGLB lipase inhibitors, primary screen, biochemical, fluorescence, HTS | HEK293T DAGLB membrane lysate, EnzChek fluorogenic substrate | inhibition, % at 5.17 µM | actives 0.059% (n = 340,000) | AID 504411, 2011; in the data active = inhibition above about 34%;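 note: 0% = enzyme with vehicle and 100% = wells lacking enzyme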
Target sequence (Q8NCG7 whole entry, looked up): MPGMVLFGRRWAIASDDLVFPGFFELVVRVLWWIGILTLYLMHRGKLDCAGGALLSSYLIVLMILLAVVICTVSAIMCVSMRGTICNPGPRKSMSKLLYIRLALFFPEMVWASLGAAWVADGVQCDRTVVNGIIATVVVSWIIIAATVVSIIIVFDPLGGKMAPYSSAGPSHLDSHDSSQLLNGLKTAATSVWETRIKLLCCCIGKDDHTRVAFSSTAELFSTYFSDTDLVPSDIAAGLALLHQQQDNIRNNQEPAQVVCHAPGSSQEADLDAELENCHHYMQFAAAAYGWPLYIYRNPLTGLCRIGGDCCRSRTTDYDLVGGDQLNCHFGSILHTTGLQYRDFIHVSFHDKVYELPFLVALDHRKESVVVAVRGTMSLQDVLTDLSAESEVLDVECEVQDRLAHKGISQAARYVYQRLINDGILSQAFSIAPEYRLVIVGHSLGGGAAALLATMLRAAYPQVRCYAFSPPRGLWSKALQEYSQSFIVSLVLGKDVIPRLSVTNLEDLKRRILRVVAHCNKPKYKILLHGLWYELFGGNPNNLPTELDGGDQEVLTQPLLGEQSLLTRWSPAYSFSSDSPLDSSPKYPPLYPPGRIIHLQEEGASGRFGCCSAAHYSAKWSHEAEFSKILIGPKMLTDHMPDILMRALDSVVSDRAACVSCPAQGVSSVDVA
* = called active by the depositor; . = not tested or not shown.

SMILES | DSG3 Ab inh | MsrA inhibitor | MsrA act | NadD inh | rCAG binder | DAGLB inh
COc1cc2c(cc1NC(=O)CN1C(=O)NC3(CCc4ccccc43)C1=O)oc1ccccc12 (stereo not drawn) | 86 | 3 | 0 | 36* | 24 | 1
O=C(C1CCC1)n1ccc2ccc(-c3ccc4ccn(Cc5ccccc5)c4c3)cc21 | . | . | . | . | 6 | .
CCn1c(C)cc(/C=C2/NC(=O)N(CC(=O)Nc3cccc(C)c3)C2=O)c1C | 95 | 1 | -6 | 33* | 19 | 7
CC(=O)NS(=O)(=O)c1ccc(N=NN2CCCCC2)cc1 | 96 | 2 | -1 | -2 | -1 | 1
COC(=O)C1OC(OC2CC[C@]3(C)C(CC[C@@]4(C)[C@@H]3CC=C3[C@@H]5CC(C)(C)CC[C@]5(C(=O)OC5OC(CO)C(O)C(O)C5O)CC[C@]34C)C2(C)C)C(O)C(O)C1O[C@H]1OCC(O)C(O)C1O (stereo partly drawn) | 108 | . | 2 | -10 | . | -1
OC(c1ccc(Cl)c(F)c1)c1ncc(-c2cccc3ccccc23)[nH]1 (stereo not drawn) | . | 1 | -5 | 0 | 7 | .
O=C(Nc1ccc(F)cc1)OCc1cn(Cc2cccc(F)c2F)nn1 | . | . | . | . | 1 | .
CCOC(=O)[C@@H](C)N1[C@@H](C)[C@H](c2ccccc2)Oc2ccc(Cl)cc2S1(=O)=O | . | 0 | . | . | 3 | .
O=C(CN1C(=O)S/C(=C\C=C\c2ccccc2)C1=O)Nc1cccc(O)c1 | 107 | 2 | -5 | 20 | 18 | 0
COc1cccc(/C=N/NC(=S)NCCc2ccccc2)c1OC | 70* | 0 | -5 | -8 | -3 | -5
O=S(=O)(Nc1nc2ccccc2s1)c1cc(F)ccc1F | . | 1 | 1 | -3 | 25 | 8
COc1ccc2c(c1)CCCN2C(=O)C1CCCN(S(=O)(=O)c2ccccc2)C1 (stereo not drawn) | . | . | . | . | 1 | .
CC1(C)Cc2nc3sc4c(=O)[nH]cnc4c3cc2CS1 | 80* | 1 | 0 | 16 | 4 | 0
COC(=O)N1CCC[C@H]1c1cccc2[nH]cc(C)c12 | . | . | . | . | 5 | .
Cc1cccc(NC(=O)[C@H](Cc2ccccc2)NC(=O)OCc2ccccc2)c1 | -3.4* | 2 | 0 | -5 | -3 | -4
Cc1nc2ccccc2c(=O)n1Cc1ccco1 | 112 | 1 | -3 | -3 | -2 | .
CCc1cc(=O)oc2cc(C)c(CN3CCCCC3)c(O)c12 | . | 0 | -11 | 20 | 22 | 3
Cc1ccc2cc(-c3noc(C4CCCO4)n3)c(=O)[nH]c2c1 (stereo not drawn) | 98 | 0 | -3 | 7 | 4 | 3
O=C(OCc1cn(Cc2cc(F)cc(F)c2)nn1)N1CCOCC1 | . | . | . | . | 1 | .
Cc1cc(Oc2ccccc2F)nc(NCc2ccccc2)n1 | -3.2* | 2 | -14 | -3 | -8 | -3
COc1cc(OC)cc(-c2c(-c3cccs3)c3cc(-c4ccc(SC)cc4)ccc3n2C)c1 | 100 | 1 | -1 | 16 | 1 | 3
CCOc1cccc(-c2nn(-c3ccccc3)cc2/C=C(/C#N)C(=O)NCCCn2ccnc2)c1 | 97* | 1 | -3 | 21 | 5 | -3
CCc1ccc(/C=C2/SC(=S)N(CCC(=O)Nc3ccc(C(=O)O)cc3)C2=O)cc1 | . | -1 | -1 | 40* | 7 | -1
CN(/N=C\c1ccc(O)c(O)c1)c1nc(-c2ccccc2)cc(-c2ccccc2)n1 | 54* | 2 | -6 | 33* | 29 | 4
CCc1ccc(NC2=CC(=O)C(=O)c3ccccc32)cc1 | 98 | 0 | 5 | 10 | 7 | 15
Cc1ccc(Nc2nnc(SCC(=O)c3ccc(O)cc3O)s2)cc1 | 93 | 2 | -9 | -2 | 56* | 1
Cc1cccn2c(CNCCc3ccco3)c(C(=O)N3CCOCC3)nc12 | . | 0 | -3 | -5 | 0 | 3
NC(=O)COc1c(-c2ccco2)oc2ccccc2c1=O | 102 | 4.6* | -8 | -4 | 0 | 0
O=C1c2ccccc2C(c2nc3ccccc3[nH]2)N1c1ccccn1 (stereo not drawn) | . | 1 | -3 | -4 | 2 | .
